Results published in PubChem BioAssay (NCATS).
Results filed as inconclusive are left out. Active and inactive are the calls of the source. The call rests on the fitted dose curve; in most records, active means well fitted curve in the direction sought with a large enough effect; inconclusive means small, poorly fitted or top-dose-only effect, or another doubt; inactive means no such curve, though single readings can be large; an effect the other way counts as inactive or inconclusive.

Legend:
[1] = Quantitative High-Throughput drug screen in 47 multiple myeloma cell lines against the NCATS MIPE library collection: JIM1_ECACC cell viability assay (AID 1918964; further: potency means the concentration at half of the fitted maximal effect)
Method in brief: (§1)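 Primary qHTS used for cherry-picking: cells at 500/well, library compounds for 48 h (37C, 5% CO2), luminescent ATP assay.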

[2] = Quantitative High-Throughput drug screen in 47 multiple myeloma cell lines against the NCATS MIPE library collection: MMM1_PLB cell viability assay (AID 1918976); further: potency means the concentration at half of the fitted maximal effect; nearly all actives have a fitted effect of over 35% in size
Method in brief: (§2)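 Cells were exposed to library compounds for 48 hours, after which ATP was measured by CellTiter-Glo. Signal was taken as median relative luminescence units.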

[3] = Quantitative High-Throughput drug screen in 47 multiple myeloma cell lines against the NCATS MIPE library collection: MM1S_ATCC cell viability assay (AID 1918980); further: nearly all actives have a fitted effect of over 45% in size; further: potency means the concentration at half of the fitted maximal effect
Method in brief: as §2

[4] = Quantitative High-Throughput drug screen in 47 multiple myeloma cell lines against the NCATS MIPE library collection: LP1_DSMZ cell viability assay (AID 1918982); further: nearly all actives have a fitted effect of over 35% in size; further: potency means the concentration at half of the fitted maximal effect
Method in brief: as §2

[5] = Quantitative High-Throughput drug screen in 47 multiple myeloma cell lines against the NCATS MIPE library collection: H1112_PLB cell viability assay (AID 1918967; further: nearly all actives have a fitted effect of over 30% in size; further: potency means the concentration at half of the fitted maximal effect)
Method in brief: as §1

[6] = Quantitative High-Throughput drug screen in 47 multiple myeloma cell lines against the NCATS MIPE library collection: Karpas25_ECACC cell viability assay (AID 1918968; further: nearly all actives have a fitted effect of over 35% in size; further: potency means the concentration at half of the fitted maximal effect)
Method in brief: as §1

[7] = Quantitative High-Throughput drug screen in 47 multiple myeloma cell lines against the NCATS MIPE library collection: KMS27_JCRB cell viability assay (AID 1918970); further: nearly all actives have a fitted effect of over 30% in size; further: potency means the concentration at half of the fitted maximal effect
Method in brief: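 Myeloma cells (500 per well) were exposed to MIPE 4.0 compounds for 48 h at 37 °C, 5% CO2; viability was read as ATP luminescence with CellTiter-Glo, normalized to DMSO-only (100%) and media-only (0%) wells.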

[8] = Quantitative High-Throughput drug screen in 47 multiple myeloma cell lines against the NCATS MIPE library collection: KMS12PE_JCRB cell viability assay (AID 1918972); further: nearly all actives have a fitted effect of over 30% in size; further: potency means the concentration at half of the fitted maximal effect; on viability: series mostly up to about 46 µM
Method in brief: (§3)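 Viability readout: CellTiter-Glo luminescence following 5 min room-temperature incubation with reagent. Prior exposure: 48 h, 37C, humidified 5% CO2, 500 cells per well.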

[9] = Quantitative High-Throughput drug screen in 47 multiple myeloma cell lines against the NCATS MIPE library collection: KMS26_JCRB cell viability assay (AID 1918975); further: nearly all actives have a fitted effect of over 45% in size; further: potency means the concentration at half of the fitted maximal effect
Method in brief: (§4)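 Luminescent ATP measurement with CellTiter-Glo gives viability, scaled between DMSO-only wells (100%) and media-only wells (0%). Cells, 500 per well, faced library compounds for 48 hours at 37C.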

[10] = Quantitative High-Throughput drug screen in 47 multiple myeloma cell lines against the NCATS MIPE library collection: MOLP8_DSMZ cell viability assay (AID 1918977); further: nearly all actives have a fitted effect of over 45% in size; further: potency means the concentration at half of the fitted maximal effect
Method in brief: as §2

[11] = Quantitative High-Throughput drug screen in 47 multiple myeloma cell lines against the NCATS MIPE library collection: NCIH929_DSMZ cell viability assay (AID 1918978); further: nearly all actives have a fitted effect of over 35% in size; further: potency means the concentration at half of the fitted maximal effect
Method in brief: as §2

[12] = Quantitative High-Throughput drug screen in 47 multiple myeloma cell lines against the NCATS MIPE library collection: MM1R_ATCC cell viability assay (AID 1918981); further: nearly all actives have a fitted effect of over 35% in size; further: potency means the concentration at half of the fitted maximal effect
Method in brief: as §2

[13] = Quantitative High-Throughput drug screen in 47 multiple myeloma cell lines against the NCATS MIPE library collection: KMS28PE_JCRB cell viability assay (AID 1918983); further: nearly all actives have a fitted effect of over 35% in size; further: potency means the concentration at half of the fitted maximal effect
Method in brief: as §2

[14] = Quantitative High-Throughput drug screen in 47 multiple myeloma cell lines against the NCATS MIPE library collection: L363_DSMZ cell viability assay (AID 1918984); further: nearly all actives have a fitted effect of over 40% in size; further: potency means the concentration at half of the fitted maximal effect
Method in brief: as §2

[15] = Quantitative High-Throughput drug screen in 47 multiple myeloma cell lines against the NCATS MIPE library collection: INA6_PLB cell viability assay (AID 1918965; further: potency means the concentration at half of the fitted maximal effect; nearly all actives have a fitted effect of over 55% in size)
Method in brief: as §3

[16] = Quantitative High-Throughput drug screen in 47 multiple myeloma cell lines against the NCATS MIPE library collection: JJN3_DSMZ cell viability assay (AID 1918966; further: potency means the concentration at half of the fitted maximal effect; nearly all actives have a fitted effect of over 50% in size)
Method in brief: as §1

[17] = Quantitative High-Throughput drug screen in 47 multiple myeloma cell lines against the NCATS MIPE library collection: OCIMY1_PLB cell viability assay (AID 1918979)
Method in brief: as §2

[18] = Quantitative High-Throughput drug screen in 47 multiple myeloma cell lines against the NCATS MIPE library collection: KMS20_JCRB cell viability assay (AID 1918973); further: nearly all actives have a fitted effect of over 45% in size
Method in brief: as §1

[19] = Quantitative High-Throughput drug screen in 47 multiple myeloma cell lines against the NCATS MIPE library collection: KMS12BM_JCRB cell viability assay (AID 1918971)
Method in brief: as §4

Measured: Potency

COc1cc2c(cc1OC)CN(CCc1ccc(NC(=O)c3cccc4c(=O)c5cccc(OC)c5[nH]c34)cc1)CC2
inactive: [1] | [4]
active: [2] 20.9 µM | [3] 2.64 µM

CCOC(=O)C1=C[C@]2(CC)CCCN3CCc4c(n1c1ccccc41)[C@@H]32
active: [1] 11.8 µM | [5] 11.8 µM | [6] 9.35 µM | [7] 23.5 µM | [8] 10.5 µM | [9] 26.4 µM | [10] 18.7 µM | [11] 8.33 µM | [3] 11.8 µM | [12] 11.8 µM | [4] 20.9 µM | [13] 20.9 µM | [14] 11.8 µM

COc1ccc(COc2cc3oc(=O)c4cc(C(C)O)ccc4c3cc2OC)cc1 (stereo not drawn)
active: [15] 18.7 µM | [16] 26.4 µM | [5] 7.43 µM | [6] 18.7 µM | [8] 2.64 µM | [9] 11.8 µM | [2] 18.7 µM | [10] 18.7 µM | [11] 26.4 µM | [3] 13.2 µM | [13] 23.5 µM | [14] 5.26 µM

Cc1cc(C=c2sc3nc4ccccc4n3c2=O)c(C)n1-c1ccccc1
inactive: [1] | [5] | [6] | [7] | [8] | [11] | [17] | [4]
active: [9] 5.9 µM | [12] 7.43 µM

O=c1n(CCCN2CCN(c3cccc(Cl)c3)CC2)nc2ccccn12
inactive: [1] | [5] | [7] | [18] | [9] | [11] | [12] | [4] | [13] | [14]

Cc1ccnc(NS(=O)(=O)c2ccc(NC(=O)Nc3ccc(S(=O)(=O)Nc4nccc(C)n4)cc3)cc2)n1
active: [1] 16.6 µM | [7] 20.9 µM | [8] 20.9 µM
inactive: [5] | [11] | [3] | [12] | [13]

CCc1cncnc1N1CCN(Cc2nc3ccc(C(F)(F)F)cc3[nH]2)CC1
active: [6] 5.26 µM | [7] 7.43 µM | [19] 14.8 µM | [8] 2.09 µM | [9] 4.18 µM | [3] 18.7 µM | [12] 18.7 µM | [13] 20.9 µM | [14] 5.26 µM
inactive: [1] | [17]

COc1cc(Oc2ccnc3cc(OC)c(OC)cc23)ccc1NC(=O)NC(C)c1nccs1 (stereo not drawn)
active: [1] 0.105 µM | [6] 23.5 µM | [7] 5.9 µM | [12] 18.7 µM
inactive: [10] | [11]

CC(C)(N)C(=O)N[C@H](COCc1ccccc1)C(=O)N1CCC2(CC1)CN(S(C)(=O)=O)c1ccccc12
active: [6] 16.6 µM | [7] 5.26 µM | [9] 0.0264 µM | [3] 23.5 µM | [12] 18.7 µM | [4] 16.6 µM | [13] 18.7 µM
inactive: [1] | [8]
